The structures appear in SMILES notation. The whole screen tested about 360,000 compounds, of which about 510 (0.14%) were called active.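 Rule for the calls: active = mean normalized replicate activity at least 40 and at least half of replicates scoring 40 or more; inconclusive = only one of the two criteria met; inactive = mean below 40 and under half of replicates reaching 40.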 The sample as a whole holds a higher share of actives than the screen did.

Chain of DNA repair and recombination protein RAD54-like (Homo sapiens) (Q92698 whole entry, looked up): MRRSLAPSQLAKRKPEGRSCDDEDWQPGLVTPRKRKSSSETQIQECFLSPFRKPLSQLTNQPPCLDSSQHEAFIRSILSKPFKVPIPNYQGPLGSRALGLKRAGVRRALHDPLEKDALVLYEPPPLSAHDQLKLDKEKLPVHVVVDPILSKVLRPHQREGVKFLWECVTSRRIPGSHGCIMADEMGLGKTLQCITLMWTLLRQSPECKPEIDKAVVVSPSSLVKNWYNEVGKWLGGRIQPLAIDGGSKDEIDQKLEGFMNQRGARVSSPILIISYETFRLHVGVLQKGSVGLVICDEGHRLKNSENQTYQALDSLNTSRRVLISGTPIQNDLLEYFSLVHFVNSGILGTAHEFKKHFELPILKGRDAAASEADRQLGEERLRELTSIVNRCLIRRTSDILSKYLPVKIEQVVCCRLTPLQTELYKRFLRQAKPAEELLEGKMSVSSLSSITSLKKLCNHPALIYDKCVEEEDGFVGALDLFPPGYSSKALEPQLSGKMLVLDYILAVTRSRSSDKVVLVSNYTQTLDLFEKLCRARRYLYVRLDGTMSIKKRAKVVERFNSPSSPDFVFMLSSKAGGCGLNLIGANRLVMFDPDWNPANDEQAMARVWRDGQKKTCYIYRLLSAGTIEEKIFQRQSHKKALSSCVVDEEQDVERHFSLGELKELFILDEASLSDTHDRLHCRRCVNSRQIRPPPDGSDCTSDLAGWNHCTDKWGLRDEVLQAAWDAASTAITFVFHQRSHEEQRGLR

This assay concerns the target DNA repair and recombination protein RAD54-like (Homo sapiens) (UniProt Q92698). In words: RAD54 Holliday junction migration blockers – biochemical, fluorescence, single point, primary screen (AID 602329).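 Note: 0% = median of neutral control wells and 100% = median of positive control wells; inhibitors cause a drop in the FAM fluorescence signal.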 As to conditions: RAD54 Holliday junction branch migration, FAM/BHQ fluorescence; at 10.4 µM; hits give high values.
As to `CN1CCN(c2cc(N3CCNCC3)ccc2[N+](=O)[O-])CC1`, the inhibition was 68% (active).
Take `COC(=O)[C@H]1[C@H](CO)[C@H]2Cn3c(ccc(C4=CCCC4)c3=O)[C@@H]1N2C(=O)CC1CC1`: the inhibition is 1.44% (inactive).
For `COc1cccc(-c2nc3ccc(N4CCN(C)CC4)cc3[nH]2)c1` the value was 19.3% (inactive); for `COc1cccc(-c2ccc3n(c2=O)C[C@@H]2[C@@H](CO)[C@H](C(=O)O)[C@H]3N2C(=O)c2cnccn2)c1`, -0.151% (inactive).
For `COC(=O)[C@@H]1[C@@H](CO)[C@@H]2Cn3c(ccc(C4=CCCCC4)c3=O)[C@H]1N2CC1CC1` the value was -6.66% (inactive); for `O=C(O)[C@@H]1[C@@H](CO)[C@@H]2Cn3c(ccc(-c4ccccc4F)c3=O)[C@H]1N2C(=O)c1cccnc1`, -3.76% (inactive).
For `CCOc1cccc(=NC2CCCCC2)c2c(C)[nH]c(C)c12` the value was 76.8% (active); for `C[C@H](CO)N1C[C@H](C)[C@H](CN(C)C(=O)Oc2ccc3ccccc3c2)OCc2cnnn2CCCC1=O`, -17.1% (inactive); for `COC(=O)[C@H]1[C@H](CO)[C@H]2Cn3c(ccc(-c4cccc(F)c4)c3=O)[C@@H]1N2Cc1ccccc1`, 9.7% (inactive).
As to `O=C(O)[C@H]1[C@H](CO)[C@H]2Cn3c(ccc(-c4ccccc4)c3=O)[C@@H]1N2S(=O)(=O)c1ccccc1F`, the inhibition was 6.58% (inactive).

(Values after PubChem BioAssay AID602329 (Broad Institute, 2012).)
